# Results reported in PubChem BioAssay AID624172 (National Center for Advancing Translational Sciences (NCATS), 2012).
# Among all 380,000 compounds or so, about 25 (0.007%) were called active. Calls come from the whole dose curve; as a rule, active = well fitted activation curve with a large enough effect; inconclusive = small, poorly fitted or top-dose-only effect; inactive = no such curve, though single readings can be large or run the other way. A selection follows.
# Target: Glucagon-like peptide 1 receptor (Homo sapiens) (UniProt P43220)
# Experiment: qHTS of GLP-1 Receptor Agonists; note: % of control where 0% means no effect
# Conditions: HEK293 GLP-1R CRE-luciferase, luminescence, 4-6 h, cells express a hypersensitive GLP-1R form; series mostly up to 45.6 µM; activation: at the top concentration
# Description: The overall goal of this project was to develop a novel assay for discovering small molecule ligands for class B1 G protein-coupled receptors (GPCRs). Very few agonists (or inverse agonists) with generally weak activity for this entire group of physiologically important receptors are known to date. To establish proof-of-principle that this critical bottleneck can be overcome with a suitable screening approach, our studies focused on the class B1 receptor for glucagon-like peptide-1 (GLP-1R), a potential therapeutic target for diabetes and neurodegenerative disease.
# The assay was developed in a "mix and measure" format using a cell-based functional readout. Toward this goal, stably transfected HEK293 cell clones were established that co-express (i) a cAMP-responsive luciferase reporter gene, and (ii) GLP-1Rs that upon ligand interaction either stimulate (agonists) or inhibit (inverse agonists) luciferase activity. In different cell lines to be used for screening, expressed GLP-1Rs are specifically optimized for high sensitivity detection of either weak agonists (hypersensitive receptor) or inverse agonists (constitutively active receptor mutant). In addition, control cell lines were developed that express either the cAMP-responsive reporter gene without recombinant GLP-1Rs (enabling initial exclusion of GLP-1R independent effects of candidate probes), or the reporter gene together with wild type GLP-1Rs (for confirmation of probe activity at this receptor), or the reporter gene in combination with the constitutively active orphan receptor GPR119 (enabling initial exclusion of GLP-1R independent inhibitory effects of candidate inverse agonists).
# To that end, this assay was optimized for 1536-well format and screened against the MLSMR.
# NIH Molecular Libraries Probe Production Network [MLPCN]
# NIH Chemical Genomics Center [NCGC]
# PI Name: Martin Beinborn, Tufts Medical Center
# In a white solid 1536-well plate, 6 uL of cells are dispensed in DMEM without phenol red, 10% Nu serum, and 1% pen-strep medium. The plates are then incubated for 12 hours at 37 deg C at 5% CO2 before 23 nL of compounds are added. After a 4-6 hr incubation at37 deg C and 5% CO2, 3 uL of detection reagent are added and after a 12 min incubation at RT, a luminescent read is obtained on the ViewLux.
# Glucagon-like peptide 1 receptor (Homo sapiens), sequence (P43220 whole entry, looked up): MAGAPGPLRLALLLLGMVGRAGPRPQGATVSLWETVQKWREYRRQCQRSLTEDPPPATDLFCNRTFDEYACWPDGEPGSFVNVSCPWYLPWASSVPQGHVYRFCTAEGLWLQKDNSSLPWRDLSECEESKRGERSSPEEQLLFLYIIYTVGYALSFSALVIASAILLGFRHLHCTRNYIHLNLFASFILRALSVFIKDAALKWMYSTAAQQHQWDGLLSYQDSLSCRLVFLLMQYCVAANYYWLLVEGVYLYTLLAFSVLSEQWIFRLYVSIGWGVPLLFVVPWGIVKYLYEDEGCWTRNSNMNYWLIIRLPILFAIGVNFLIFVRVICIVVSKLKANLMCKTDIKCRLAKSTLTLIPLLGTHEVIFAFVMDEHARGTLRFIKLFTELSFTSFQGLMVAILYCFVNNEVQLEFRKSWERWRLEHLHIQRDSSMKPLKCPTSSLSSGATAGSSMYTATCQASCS
row,SMILES,activation
1,COC(=O)[C@@H]1CC2=CC(=O)CC[C@]2(C)[C@@]23O[C@@H]2C[C@@]2(C)[C@@H](CC[C@@]24CCC(=O)O4)[C@H]13,6.89% (inactive)
2,OCC(CO)NC1C[C@](O)(CO)[C@@H](O)[C@H](O)[C@H]1O (stereo partly specified),-3.76% (inactive)
3,Cc1ccccc1NC(=O)Cn1c(=O)n(Cc2ccco2)c(=O)c2ccc(C(=O)NC3CCCC3)cc21,2% (inactive)
4,CC(=O)O[C@]1(C(C)=O)CC[C@@H]2[C@@H]3C=C(C)C4=CC(=O)CC[C@@]4(C)[C@H]3CC[C@]21C,-3.27% [at 19.8 µM] (inactive)
5,C[C@]12CC[C@@H]3c4ccc(O)cc4C[C@@H](CCCCCCCCCS(=O)CCCC(F)(F)C(F)(F)F)C3[C@@H]1CC[C@@H]2O (stereo partly specified),14.3% (inactive)
6,Cc1nn(-c2ccc(F)cc2)c(-n2cccc2)c1C(=O)N1CCN(c2ccccc2)CC1,4.43% (inactive)
7,O=C(CCCCn1c(=O)c2ccccc2n(CC(=O)Nc2cccc(C(F)(F)F)c2)c1=O)NCc1ccc2c(c1)OCO2,1.22% (inactive)
8,COc1cccc(NC(=O)CSc2cc(=O)n(C)c3ccc(Cl)cc23)c1,5.73% (inactive)
9,CCc1ccccc1NS(=O)(=O)c1ccc2nc(-c3ccccc3)[nH]c2c1,-6.53% (inactive)
10,Cc1ccc(C)c(N2CCN(C(=O)CCc3c(C)nc4c(c3C)c(=O)n(C)c(=O)n4C)CC2)c1,-1.73% (inactive)
11,O=C(Nc1cccc(C(F)(F)F)c1)c1cc(Br)cc(Br)c1O,-2.09% (inactive)
12,CCOC(=O)c1ccc(N2C(=O)c3n[nH]c(C)c3C2c2ccc(O)c(OC)c2)cc1 (stereo unspecified),9.13% (inactive)
13,CCc1ccc(NC(=O)CN2CCSc3ccc(S(=O)(=O)N4CCCC4)cc32)cc1,7.06% (inactive)
14,C=C1C(=CC=C2CCC[C@]3(C)[C@@H]([C@H](C)C=C[C@H](C)C(C)C)CC[C@@H]23)C[C@@H](O)C[C@@H]1O,-4.1% (inactive)
15,CCOc1ccc(NC(=O)Cn2cc(C(=O)c3ccc(C)cc3)c(=O)c3cc4c(cc32)OCCO4)cc1,0.588% (inactive)
16,CCOC(=O)c1oc2ccc(S(=O)(=O)n3nc(-c4ccccc4OC)cc3N)cc2c1C,0.713% (inactive)
17,COc1ccc(S(=O)(=O)n2nc(C)c(S(=O)(=O)N3CCCCCC3)c2C)cc1,-1.8% (inactive)
18,CCN(C(=O)c1sc2cc(OC)ccc2c1Cl)c1ccccc1,8.92% (inactive)
19,CN(C)c1ccc(NC(=O)CSc2nc(-c3ccco3)cc(C(F)(F)F)n2)cc1,0.431% (inactive)
20,CCCCC(=O)OCC(=O)[C@H]1[C@H](C)C[C@@H]2[C@@H]3C[C@@H](F)C4=CC(=O)C=C[C@]4(C)[C@@]3(F)[C@@H](O)C[C@@]21C,-0.472% (inactive)
21,COc1ccc(NC(=O)Cn2c(=O)cc(C)c3c(C)nn(-c4cccc(Cl)c4C)c32)cc1OC,0.446% (inactive)
22,CCCCCCCCCc1ccc(OCCOCCOCCOCCOCCOCCOCCOCCOCCO)cc1,5.73% (inactive)

row,SMILES,activation
1,COc1cc(CNCCSc2nnnn2C)ccc1OCc1c(F)cccc1Cl,2.51% (inactive)
2,Cc1cccc(N2CCN(C(=O)c3cc4c(=O)oc5ccccc5c4s3)CC2C)c1 (stereo unspecified),-0.212% (inactive)
3,CC(C)(O/N=C(\C(=O)N[C@@H]1C(=O)N2C(C(=O)[O-])=C(C[n+]3ccccc3)CS[C@@H]12)c1csc(N)n1)C(=O)O,-3.84% [at 19.8 µM] (inactive)
4,COc1ccccc1NC(=O)C1=C(C)Nc2ncnn2C1c1sccc1C (stereo unspecified),9.66% (inactive)
5,CCC(CCC(C)C1CCC2C3CC=C4CC(O)CC[C@@]4(C)C3CC[C@@]12C)C(C)C (stereo partly specified),11.2% (inactive)
6,Cc1sc2ncn(CC(=O)N3CCN(c4ccc(F)cc4)CC3)c(=O)c2c1S(=O)(=O)N1CCN(c2ncccn2)CC1,-4.64% (inactive)
7,Cc1cccc(NC(=O)Cn2c(C(F)(F)F)nc3ccccc32)c1C,-0.396% (inactive)
8,COc1cc(OC)cc(C(=O)Nc2ccc3nc(Nc4cccc(C(F)(F)F)c4)cc(C)c3c2)c1,-14.1% (inactive)
9,CC(=O)Oc1ccccc1C(=O)Nc1ncc([N+](=O)[O-])s1,-1.78% (inactive)
10,COc1ccccc1CNC(=O)CCn1c(=O)c2ccccc2n(CC(=O)Nc2ccc(Br)cc2F)c1=O,-2.58% (inactive)
11,Cc1ccc(N2CCN(C(=O)CCc3c(C)nc4c(c3C)c(=O)n(C)c(=O)n4C)CC2)c(C)c1,-1.8% (inactive)
12,C/C=C1\C2C=C(C)CC1(N)c1ccc(=O)[nH]c1C2 (stereo unspecified),-2.31% (inactive)
13,CC(=O)NC(=O)c1ccccc1O,-4.09% (inactive)
14,CCCOc1ccc(-c2cccc(NS(=O)(=O)c3ccccc3)c2)nn1,-0.146% (inactive)
15,Cc1ccc(S(=O)(=O)NC(=O)NN2C[C@H]3CCC[C@@H]3C2)cc1,-4.28% [at 19.8 µM] (inactive)
16,COc1ccc(-c2c(C)nn3c(N4CCC(C(=O)NCCC(C)C)CC4)cc(C)nc23)cc1OC,0.364% (inactive)
17,CN(C)CCCSc1ccccc1NC(=O)/C=C/c1ccccc1,6.6% (inactive)
18,CCOC(=O)c1c(NC(=O)c2ccc(S(=O)(=O)N3CCCC(C)C3)cc2)sc2c1CCN(C(C)C)C2 (stereo unspecified),8.14% (inactive)
19,C[N+](C)(CCOc1ccccc1)Cc1cccs1 (tested in a mixture with another compound),1.72% (inactive)
20,CCOc1ccccc1NC(=O)C1=C(C)Nc2ncnn2C1c1ccc(NC(C)=O)cc1 (stereo unspecified),-6.86% (inactive)
21,COc1cccc(CNCCSc2nnnn2C)c1OCc1ccccc1Cl,2.98% (inactive)
22,CCc1ccc(C(=O)CC2(O)C(=O)N(CCc3ccccc3)c3ccc(Br)cc32)cc1 (stereo unspecified),-2.5% (inactive)

row,SMILES,activation
1,COc1ccccc1CNC(=O)CCn1c(=O)c2ccccc2n(CC(=O)Nc2cccc(Cl)c2)c1=O,-0.689% (inactive)
2,COc1ccc(CCNc2nc(-c3ccc(F)cc3)cc(C(F)(F)F)n2)cc1OC,-0.152% (inactive)
3,CCc1ccc(Sc2cc(C(=O)NCCCOC(C)C)c3ccccc3n2)cc1,-7.03% (inactive)
4,O=C(CSc1ncc(CO)n1Cc1ccc(Cl)cc1)NCc1ccc(F)cc1,8.49% (inactive)
5,COCCNC(=O)c1ccc2c(c1)N=C(C)c1cc(C)ccc1S2,-0.88% (inactive)
6,Oc1ccc(Cl)c2c1CCC2,4.26% (inactive)
7,COc1ccccc1-c1cc2nc(C)c(CCC(=O)O)c(C)n2n1,-1.35% (inactive)
8,O=C(CCS(=O)(=O)c1ccc2c(c1)NC(=O)CO2)Nc1cccc(C(F)(F)F)c1,-0.552% (inactive)
9,CCCC[C@H]1C(=O)N(c2ccccc2)N(c2ccc(O)cc2)C1=O,1.82% [at 19.8 µM] (inactive)
10,COc1ccc(-n2c(C)nc3c(cnn3-c3ccc(F)cc3)c2=O)cc1,-0.59% (inactive)
11,COc1ccc2cc(-c3nc(Cl)c4c5c(sc4n3)CC(C)CC5)c(=O)oc2c1 (stereo unspecified),1.37% (inactive)
12,O=C(OCc1ccccc1)c1ccc(O)cc1,0.159% (inactive)
13,Cc1ccccc1C(=O)Nc1cc(C)c(O)c(-c2nc3ccccc3o2)c1,-0.525% (inactive)
14,O=C1c2c(O)cccc2[C@@H]([C@@H]2O[C@H](CO)[C@@H](O)[C@H](O)[C@H]2O)c2cc(CO)cc(O)c21,0.834% (inactive)
15,CCOCCCNC(=O)c1cn(CC)c2ccc(S(=O)(=O)N3CCc4ccccc4C3)cc2c1=O,1.02% (inactive)
16,CC(=O)N1CCc2cc(Br)cc(S(=O)(=O)CCC(=O)NCCc3ccc(Cl)cc3)c21,0.617% (inactive)
17,COc1ccc(Nc2ncc(C(=O)Nc3cc(C)ccc3OC)c3ccccc23)cc1,0.74% (inactive)
18,COc1cc2nc(SCC(=O)Nc3ccccc3F)n3nc(-c4ccccc4)nc3c2cc1OC,-0.682% (inactive)
19,CCN(CC)c1ccc(C2C(C(N)=O)=C(C)Nc3nc(SCc4ccccc4)nn32)cc1 (stereo unspecified),2.01% (inactive)
20,CCCCCn1c(=O)[nH]c2cc(C(=O)Nc3ccc(F)cc3)ccc2c1=O,0.528% (inactive)
21,CC[C@]1(C)CC(=O)NC1=O,-4.13% (inactive)
22,COc1cc(OC)c(NC(=O)c2c3c(nn2C)-c2ccccc2SC3)cc1Cl,0.142% (inactive)

row,SMILES,activation
1,COc1ccc(-c2cc(C(F)(F)F)nc(SCC(=O)N(C)Cc3ccccc3)n2)cc1OC,4% (inactive)
2,CC1(C)O[C@@H]2C[C@@H]3[C@H]4C[C@@H](F)C5=CC(=O)C=C[C@]5(C)[C@@]4(F)[C@@H](O)C[C@]3(C)[C@]2(C(=O)CO)O1,-0.578% (inactive)
3,Cc1ccc(C)c(N2C(=O)N(Cc3c(F)cccc3Cl)c3ccccc3S2(=O)=O)c1,0.891% (inactive)
4,COc1cccc(CNC(=O)C(NS(=O)(=O)c2ccc3nc(C)sc3c2)C(C)C)c1 (stereo unspecified),-4.28% (inactive)
5,Cc1cc2c(cc1S(=O)(=O)CCC(=O)Nc1ccc(OC(F)(F)F)cc1)OCC(=O)N2,18.1% (inactive)
6,NC(=O)C(=O)N/N=C/c1ccc([N+](=O)[O-])o1,-3.04% (inactive)
7,Cc1ccc(-c2ncc(Cl)cc2-c2ccc(S(C)(=O)=O)cc2)cn1,0.0129% (inactive)
8,Cc1nnc(C(=O)NC(C)(C)c2nc(C(=O)NCc3ccc(F)cc3)c(O)c(=O)n2C)o1,12.6% (inactive)
9,CC[C@]1([C@H]2O[C@@H]([C@@H]3O[C@](O)(CO)[C@@H](C)C[C@H]3C)C[C@H]2C)CC[C@@H]([C@]2(C)CC[C@@]3(C[C@@H](O)[C@@H](C)[C@@H]([C@H](C)[C@H](OC)[C@H](C)C(=O)O)O3)O2)O1,-2.14% (inactive)
10,COc1ccc(NC(=O)C2CCCN(S(=O)(=O)c3c(C)[nH]c(=O)[nH]c3=O)C2)c(OC)c1 (stereo unspecified),-0.467% (inactive)
11,Cc1cccc(C)c1NC(=O)NC1=CCCN1C,4.03% (inactive)
12,CCCN(C(=O)Cn1cc(S(=O)(=O)N2CCN(c3ccccc3F)CC2)c2ccccc2c1=O)c1cccc(C)c1,-0.739% (inactive)
13,C[C@@H]1C[C@H]2[C@@H]3C[C@H](F)C4=CC(=O)C=C[C@@]4(C)[C@]3(F)[C@H](O)C[C@]2(C)[C@@]1(O)C(=O)CO,-0.723% [at 19.8 µM] (inactive)
14,CCCC(=O)O[C@]1(C(=O)COC(=O)CC)CC[C@@H]2[C@@H]3CCC4=CC(=O)CC[C@]4(C)[C@H]3[C@@H](O)C[C@@]21C,-1.61% (inactive)
15,CC(=O)CC(c1ccccc1)C1C(=O)Oc2ccccc2C1=O (stereo unspecified),-4.85% (inactive)
16,COc1cc2c(cc1OC)[C@@H](Cc1cc(OC)c(OC)c(OC)c1)[N+](C)(CCCOC(=O)CC/C=C/CCC(=O)OCCC[N+]1(C)CCc3cc(OC)c(OC)cc3[C@H]1Cc1cc(OC)c(OC)c(OC)c1)CC2 (stereo partly specified),-0.798% (inactive)
17,Cc1cc(OCC(=O)NCC2(N(C)C)CCCCC2)cc(C)c1Cl,-2.17% (inactive)
18,CC(=O)c1ccc(NC(=O)C2CCN(S(=O)(=O)c3c(C)noc3/C=C/c3ccc(C)cc3)CC2)cc1,-2.34% (inactive)
19,COc1ccc(NC(=O)c2cnc(Nc3ccc(C)c(Cl)c3)c3ccccc23)cc1OC,-1.26% (inactive)
20,O=C(NCc1ccccc1)C1CCN(S(=O)(=O)c2ccc3[nH]c(=O)ccc3c2)CC1,1.16% (inactive)
